Counter-ions that a name gives are not always drawn.
Tests used:
Settings in all cases: 10 µM; exposure time 6 h
[1] = test system: Danio rerio larvae (5 dpf); assay: difference in excitability vs DMSO (percentage points); higher = more excitable than DMSO
In short: (§1)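 Wild-type 5 dpf zebrafish larvae in 96-well plates were given 100 µL egg water containing library compound at 10 µM final for 6 h. After 3 h of exposure, plates at 28.5 ℃ were photographed every 6 s during a 3-h programme of moving lines and 100 ms, 400Hz tones. Z-LaP Tracker (a DeepLabCut model) quantified each behaviour, averaged over 48 larvae per compound. Values are the compound mean minus the DMSO-vehicle control, in percentage points.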

[2] = test system: Danio rerio larvae (5 dpf); assay: difference in startle response vs DMSO (percentage points); higher = stronger startle than DMSO
In short: as §1

[3] = test system: Danio rerio larvae (5 dpf); assay: difference in activity during first hour vs DMSO (percentage points); higher = more activity than DMSO
In short: as §1

[4] = test system: Danio rerio larvae (5 dpf); assay: difference in habituation to acoustic stimuli vs DMSO (percentage points); higher = more habituation than DMSO
In short: as §1

[5] = test system: Danio rerio larvae (5 dpf); assay: difference in combined optomotor response to red, green and blue moving lines vs DMSO (percentage points); higher = stronger optomotor response than DMSO
In short: as §1

Compound | difference in excitability [1] | difference in startle response [2] | difference in activity during first hour [3] | difference in habituation to acoustic stimuli [4] | difference [5]
N[C@@H](Cc1cc(I)c(Oc2cc(I)c(O)c(I)c2)c(I)c1)C(=O)O [L-Thyroxine] | 12.1 | -4.02 | 7.61 | -1.15 | 1.95
N#Cc1cc(NC(=O)C(=O)O)c(Cl)c(NC(=O)C(=O)O)c1 [Lodoxamide] | 4.92 | 3.04 | -7.99 | 1.72 | 1.61
Cc1c(-c2ccc(O)cc2)n(Cc2ccc(OCCN3CCCCCC3)cc2)c2ccc(O)cc12 [Bazedoxifene (acetate)] | 9.87 | 1.08 | -9.97 | -5.25 | -3.93
O=C1CC2(CCCC2)CC(=O)N1CCCCN1CCN(c2ncccn2)CC1 [Buspirone (hydrochloride)] | 24.5 | 1.48 | -8.4 | 4.59 | 0.171
Nc1cc(N2CCCCC2)nc(N)[n+]1[O-] [Minoxidil] | 2.04 | 3.09 | -1.78 | -5.41 | -0.063
Cc1nc2n(c(=O)c1CCN1CCC(c3noc4cc(F)ccc34)CC1)CCCC2O (stereo not given) [Paliperidone] | 15.4 | 0.117 | 18.6 | 0.732 | 5.58
COc1cc2c(cc1OC)C(=O)C(CC1CCN(Cc3ccccc3)CC1)C2 (stereo not given) [Donepezil] | 12 | -0.487 | -0.402 | -0.748 | -2.38
CN(C)CCC(c1ccc(Br)cc1)c1ccccn1 (stereo not given) [Brompheniramine (maleate)] | 4.19 | -2.92 | -11.7 | -3.69 | 7.28
COc1cc(NC(C)CCCN)c2ncccc2c1 (stereo not given) [Primaquine (phosphate)] | 23.1 | -5.2 | 2.45 | -4.94 | -0.724
N=C(N)NCCC[C@@H](NC(=O)[C@@H]1CCCN1C(=O)[C@@H]1CSSCCC(=O)N[C@@H](Cc2ccc(O)cc2)C(=O)N[C@@H](Cc2ccccc2)C(=O)N[C@@H](CCC(N)=O)C(=O)N[C@@H](CC(N)=O)C(=O)N1)C(=O)NCC(N)=O [Desmopressin (trifluoroacetate salt)] | 0.805 | -0.652 | 28.8 | -4.29 | 5.42
C=C[C@H]1CN2CC[C@H]1C[C@H]2[C@H](O)c1ccnc2ccc(OC)cc12 [Quinine] | 11.3 | 10.1 | -2.96 | 0.181 | -0.242
CC(=O)Oc1ccccc1C(=O)O [Aspirin] | -1 | 2.44 | 2.02 | 1.42 | 2.52
CCCN(CCC)S(=O)(=O)c1ccc(C(=O)O)cc1 [Probenecid] | -3.91 | 4.06 | 8.09 | 3.84 | 9.2
CC1=C(C(=O)O)N2C(=O)[C@@H](NC(=O)[C@H](N)c3ccccc3)[C@H]2SC1 [Cephalexin] | 6.31 | 7.97 | 2.55 | -0.572 | 3.98
COC(=O)CCc1ccc(OCC(O)CNC(C)C)cc1 (stereo not given) [Esmolol (hydrochloride)] | -2.69 | 4.98 | 5.19 | -2.83 | 10.6
CN(C)c1cc(NC(=O)CNC(C)(C)C)c(O)c2c1C[C@H]1C[C@H]3[C@H](N(C)C)C(O)=C(C(N)=O)C(=O)[C@@]3(O)C(O)=C1C2=O [Tigecycline] | 18.8 | 1.45 | -22.5 | -5.95 | -3.12
CC(C)C(=O)OCC(=O)[C@@]12O[C@H](C3CCCCC3)O[C@@H]1C[C@H]1[C@@H]3CCC4=CC(=O)C=C[C@]4(C)[C@H]3[C@@H](O)C[C@@]12C [Ciclesonide] | 9.7 | -3.59 | -7.9 | -5.49 | 9.17
CO[C@@]1(NC(=O)C2SC(=C(C(N)=O)C(=O)O)S2)C(=O)N2C(C(=O)O)=C(CSc3nnnn3C)CS[C@@H]21 (stereo not given in full) [Cefotetan (sodium salt)] | -4.63 | 4.7 | 10.3 | 7.15 | -1.08
CNC1(C)C2CCC(C2)C1(C)C (stereo not given) [Mecamylamine (hydrochloride)] | 3.59 | -1.88 | -1.28 | -4.36 | 11.1
C[C@H]1O[C@H](O[C@H]2[C@H](O)[C@@H](O)[C@@H](O[C@H]3[C@H](O)[C@@H](O)C(O)O[C@@H]3CO)O[C@@H]2CO)[C@H](O)[C@@H](O)[C@@H]1N[C@H]1C=C(CO)[C@@H](O)[C@H](O)[C@H]1O (stereo not given in full) [Acarbose] | 11 | -8.81 | -0.68 | -4.5 | 4.03
Cc1cc(C#N)cc(C)c1Oc1nc(Nc2ccc(C#N)cc2)nc(N)c1Br [Etravirine] | -2.94 | 0.144 | 10.9 | -5.6 | 7.48
C[C@H]1C[C@H]2[C@@H]3CCC4=CC(=O)C=C[C@]4(C)[C@@]3(F)[C@@H](O)C[C@]2(C)[C@@]1(O)C(=O)CO [Betamethasone] | 19.9 | 8.22 | -16.1 | 3.7 | 5.5
O=C1[C@@H]2[C@H]3CC[C@H](C3)[C@@H]2C(=O)N1C[C@@H]1CCCC[C@H]1CN1CCN(c2nsc3ccccc23)CC1 [Lurasidone] | -9.91 | 6.61 | -1.19 | -11.8 | -17
O=C(O)CSc1nnc(Br)n1-c1ccc(C2CC2)c2ccccc12 [Lesinurad] | 1.61 | 2.63 | 12.5 | -0.00375 | 2.41
Nc1ccc(O)c(C(=O)O)c1 [5-Aminosalicylic Acid] | 2.98 | 0.822 | 3.09 | 1.77 | -0.0944

Compound | difference in excitability [1] | difference in startle response [2] | difference in activity during first hour [3] | difference in habituation to acoustic stimuli [4] | difference [5]
O=C1CN(/N=C/c2ccc([N+](=O)[O-])o2)C(=O)N1 [Nitrofurantoin] | 9.88 | -2.07 | 8.16 | 4.03 | 8.98
CNC[C@H](O)c1ccc(O)c(O)c1 (racemic) [(±)-Epinephrine (hydrochloride)] | -0.953 | -6 | 37.7 | -7.58 | 4.53
C[C@@H]1O[C@@H]1P(=O)(O)O [Fosfomycin Trometamol] | 3.54 | -4.33 | -4.99 | -4.72 | -4.51
C[N+]1(C)CCC(OC(=O)C(O)(c2ccccc2)C2CCCC2)C1 (stereo not given) [Glycopyrrolate] | -0.597 | -8.53 | 7.84 | -7.11 | -2.89
CC(CCc1ccccc1)NCC(O)c1ccc(O)c(C(N)=O)c1 (stereo not given) [Labetalol (hydrochloride)] | 3.49 | 0.137 | 5.09 | 3.73 | -2.36
NCCCCCC(=O)O [6-Aminocaproic Acid] | 8.15 | -0.142 | 5.22 | 0.269 | 3.43
CC1(C)S[C@@H]2[C@H](NC(=O)COc3ccccc3)C(=O)N2[C@H]1C(=O)O [Penicillin V (potassium salt)] | -4.2 | 2.03 | 11 | 4.18 | -1.93
CC(C)n1c(/C=C/C(O)CC(O)CC(=O)O)c(-c2ccc(F)cc2)c2ccccc21 (stereo not given) [Fluvastatin (sodium salt hydrate)] | 11.5 | -2.51 | 4.55 | -1.22 | 3.05
NNCCc1ccccc1 [Phenelzine (sulfate)] | -5.16 | 2.45 | -14.5 | 5.81 | 2.16
COc1cc2nc(N3CCN(C(=O)c4ccco4)CC3)nc(N)c2cc1OC [Prazosin (hydrochloride)] | 20.4 | 2.07 | 11.2 | -7.66 | 6.47
CN(C)CCc1c[nH]c2ccc(C[C@H]3COC(=O)N3)cc12 [Zolmitriptan] | -7.59 | 9.39 | -0.487 | 4.76 | 10.3
CNCC[C@H](Oc1cccc2ccccc12)c1cccs1 [(S)-Duloxetine (hydrochloride)] | 4.76 | -1.86 | -21 | -3.34 | -11.3
CCOc1ccc(Cc2cc([C@@H]3O[C@H](CO)[C@@H](O)[C@H](O)[C@H]3O)ccc2Cl)cc1 [Dapagliflozin] | -2.18 | 0.361 | -2.82 | -5.36 | 5.64
Cc1c(-c2ccccc2)oc2c(C(=O)OCCN3CCCCC3)cccc2c1=O [Flavoxate (hydrochloride)] | 8.74 | 1.49 | 13.3 | -3.99 | 8.27
Nc1cccc2c1CN(C1CCC(=O)NC1=O)C2=O (stereo not given) [Lenalidomide] | -0.5 | 7.32 | 0.485 | -0.169 | 5.58
OC[C@@H](O)[C@@H](O)[C@H](O)[C@H](O)CO [D-Mannitol] | 1.16 | -0.914 | 5.26 | 3.53 | 4.85
CC(C(=O)O)c1cccc(C(=O)c2ccccc2)c1 (racemic) [(±)-Ketoprofen] | 0.309 | -1.06 | 8.57 | 6.2 | 11.1
Cc1c(C(=O)Nc2ccc(N3C[C@@H](C)O[C@@H](C)C3)nc2)cccc1-c1ccc(OC(F)(F)F)cc1 [LDE225 (phosphate)] | 13 | -4.4 | -2.84 | -4.9 | 3.16
C[C@]12CCC3=C4CCC(=O)C=C4CC[C@H]3[C@@H]1CC[C@@]2(O)CC#N [Dienogest] | 6.14 | -3.1 | 11.2 | 4.78 | 1.22
NC(N)=Nc1nc(CSCC/C(N)=N/S(N)(=O)=O)cs1 [Famotidine] | -2.4 | -1.19 | -7.05 | 6.6 | -3.11
CCc1cc(C(N)=S)ccn1 [Ethionamide] | -2.77 | -1 | -3.96 | 0.506 | 2.57
COC(=O)N[C@H](C(=O)N1CCC[C@H]1c1nc(-c2ccc3c(c2)O[C@@H](c2ccccc2)n2c-3cc3cc(-c4c[nH]c([C@@H]5CCCN5C(=O)[C@@H](NC(=O)OC)C(C)C)n4)ccc32)c[nH]1)C(C)C [Elbasvir] | 9.31 | -11.8 | 0.959 | 5.9 | 1.3
COCC1=C(C(=O)O)N2C(=O)[C@@H](NC(=O)/C(=N\OC)c3csc(N)n3)[C@H]2SC1 [Cefpodoxime] | 0.712 | 1.11 | -0.401 | -0.554 | 7.24
CC(COc1ccccc1)N(CCCl)Cc1ccccc1 (stereo not given) [Phenoxybenzamine (hydrochloride)] | 4.28 | 2.85 | 18.5 | -1.54 | 2.87

Reference: the supplement of paper PMC10515830
